The source made the active and inactive calls. Rule for the calls: active = hit-call score of the fitted dose curve at least 0.9, where 1 is the maximum; inactive = score below 0.9.

This experiment is described as follows: APR_HepG2_CellCycleArrest_72hr: Apredica 72-hour HepG2 Assay for Cell Cycle Arrest (AID 2282914). As to conditions: high-content imaging, actives raise or lower the signal. On the procedure:
APR_HepG2_72hr is a cell-based, multiplexed-readout assay that uses HepG2, a human liver cell line, with measurements taken at 72 hours after chemical dosing in a 384-well plate.APR_HepG2_CellCycleArrest_72hr is one of 10 assay component(s) measured or calculated from the APR_HepG2_72hr assay. It is designed to make measurements of cell phenotype, a form of morphology reporter, as detected with fluorescence intensity signals by HCS Fluorescent Imaging technology.Data from the assay component APR_HepG2_CellCycleArrest_72hr was analyzed into 1 assay endpoint. This assay endpoint, APR_HepG2_CellCycleArrest_72hr, was analyzed with bidirectional fitting relative to DMSO as the negative control and baseline of activity. Using a type of morphology reporter, measures of all nuclear dna for gain or loss-of-signal activity can be used to understand the signaling at the pathway-level as they relate to the gene . Furthermore, this assay endpoint can be referred to as a primary readout, because this assay has produced multiple assay endpoints where this one serves a signaling function. To generalize the intended target to other relatable targets, this assay endpoint is annotated to the cell cycle intended target family, where the subfamily is arrest.
Cells were treated with dimethyl sulfoxide (DMSO) as a solvent control at a final concentration of 0.5% v/v or with compounds in DMSO with a resulting final DMSO concentration of 0.5% v/v. Compound treatment was done at concentrations of 0.39, 0.78, 1.56, 3.12, 6.24, 12.5, 25, 50, 100, and 200 uM in duplicate on each plate. Cells were treated with compounds for 1, 24, or 72 hr. Carbonyl […] m-chloro-phenylhydrazone (CCCP) and taxol were used as positive controls for mitochondrial function and cytoskeletal stability, respectively; DMSO served as the negative control for this experiment. Cells were fixed by the direct addition of 50 uL formaldehyde in Hank's Balanced Salt Solution (HBSS) to a final concentration of 3.7%. After incubation in the fixation medium for 30 min at room temperature (293-298 K), cells were rinsed twice with HBSS and treated with cell permeabilization buffer (16 uL of 0.5% Triton X-100) for 10 min at room temperature (293-298 K) before labeling. For mitochondrial membrane potential and mitochondrial measurements, pre-fixed cells were incubated with 50 uL of MitoTracker Red CMXRos (Invitrogen) at a concentration of 250 nM for 30 min before fixation. In the remaining cases, post-fixed cells were labeled by incubation with a multiplexed mixture of primary antibodies in HBSS for 60 min at room temperature (293-298 K) to detect immunoreactivity of c-Jun (1:500), phospho-histone H3 (1:100), phospho-histone H2A.x (1:200), p53 (1:400), alpha-tubulin (1:200) and Hoechst 33342 (2 ug/mL). Cells were labeled for multiplexed imaging on two separate plates: a) Hoechst 33342, MitoTracker Red, phospho-histone H3, and alpha-tubulin, and b) Hoechst 33342, phospho-histone H2A.x, and c-Jun. A final rinse with HBSS (50 uL) was performed before analysis. The primary and secondary antibodies for the proteins were phospho-histone H3 (rabbit anti-phospho-histone H3 and FITC-donkey anti-rabbit IgG), phospho-histone H2A.x (mouse anti-phospho-histone H2A.x and FITC-donkey anti-mouse IgG), c-Jun (rabbit anti-phospho-c-Jun and Cy3-donkey anti-rabbit IgG), p53 (sheep anti-p53 and Cy5-donkey anti-sheep IgG), alpha-tubulin (mouse anti-alpha-tubulin and Cy5-donkey anti-mouse IgG). These antibodies are available as the CellCiphr HepG2 assay kit (Millipore).Digital images of each well were captured using a Cellomics ArrayScan VTI (Thermo Scientific Cellomics) (0.8 NA objective, 0.63x optical coupler, and XF-93 filter set) at 20x magnification. The images were acquired using the autofocus feature of the ArrayScan instrument, which entails the following steps. First, the camera focuses on channel 1 (Hoechst 33342), where nuclei are identified. Second, a Z offset of 1 um is used for capturing mitochondria (MitoTracker Red). […]
As for `CC(C)(C)C(=O)C(Oc1ccc(Cl)cc1)n1cncn1` (stereo not given), the half-maximal activity concentration (AC50) is 82.2 µM (active).

For the compound `COCC(=O)N(c1c(C)cccc1C)C(C)C(=O)OC` (stereo not given), the call was inactive.

With `CC(C)=CC1C(C(=O)OCc2coc(Cc3ccccc3)c2)C1(C)C` (stereo not given), the AC50 was 31.7 µM (active).

On to `OC(c1ccc(Cl)cc1)(c1ccc(Cl)cc1)C(Cl)(Cl)Cl`, for which the result was inactive.

In the case of `CN/C(=N\[N+](=O)[O-])NCc1cnc(Cl)s1`, the outcome was inactive.

On to `CCCCOCN(C(=O)CCl)c1c(CC)cccc1CC`, for which the outcome was inactive.

As to `COc1cc(OC)nc(NC(=O)NS(=O)(=O)c2ncccc2OCC(F)(F)F)n1`, the result was inactive.

As for `CCOc1cc(C(C)(C)C)ccc1C1COC(c2c(F)cccc2F)=N1` (stereo not given), the outcome was inactive.

For `Cc1c(COC(=O)[C@@H]2[C@H](/C=C(\Cl)C(F)(F)F)C2(C)C)cccc1-c1ccccc1`, the outcome was inactive.

`O=C(Nc1ccccc1-c1ccc(Cl)cc1)c1cccnc1Cl`: the call was inactive.

Regarding `O=C1C2CC=CCC2C(=O)N1SC(Cl)(Cl)Cl` (stereo not given), the compound was classed as inactive.

Turning to `Nc1cnn(-c2ccccc2)c(=O)c1Cl`, the compound was classed as inactive.

With `CCCCC(C#N)(Cn1cncn1)c1ccc(Cl)cc1` (stereo not given), the result was inactive.

On to `CC1(C)C(C=C(Cl)Cl)C1C(=O)OC(C#N)c1cccc(Oc2ccccc2)c1` (stereo not given), for which the result was inactive.

On to `COc1ccc(-c2ccccc2)cc1NNC(=O)OC(C)C`, for which the result was inactive.

As to `CO/N=C(/C1=NOCCO1)c1ccccc1Oc1ncnc(Oc2ccccc2Cl)c1F`, the compound was called inactive.

Consider `COCC(C)N(C(=O)CCl)c1c(C)csc1C` (stereo not given), for which the compound was called inactive.

`CC(C)N1C(=O)c2ccccc2NS1(=O)=O`: the result was inactive.

For the compound `Cc1nc(N(C)C)nc(OC(=O)N(C)C)c1C`, the result was inactive.

As for `N#CN=C1SCCN1Cc1ccc(Cl)nc1`, the compound was classed as inactive.

Consider `CC(C)C1(C)N=C(c2ncccc2C(=O)O)NC1=O` (stereo not given), for which the compound was classed as inactive.

Take `Cc1cc(C)nc(Nc2ccccc2)n1`: the half-maximal activity concentration (AC50) was 61.8 µM (active).

As to `Clc1cccc(C(Cl)(Cl)Cl)n1`, the compound was classed as inactive.

For `CCCC(=NOCC)C1=C(O)CC(CC(C)SCC)CC1=O` (stereo not given), the outcome was inactive.

Take `CC1(C)CCC(=Cc2ccc(Cl)cc2)C1(O)Cn1cncn1` (stereo not given): the result was inactive.

As for `CSC(=O)c1c(C(F)F)nc(C(F)(F)F)c(C(=O)SC)c1CC(C)C`, the outcome was inactive.

`CCSC(=O)N1CCCCCC1`: the outcome was inactive.

`CCN(CC)C(=O)C(C)Oc1cccc2ccccc12` (stereo not given): the AC50 was 106 µM (active).

For the compound `CCCN(CC)CC1COC2(CCC(C(C)(C)C)CC2)O1` (stereo not given), the call was inactive.

In the case of `CS(=O)(=O)c1ccc(C(=O)C2C(=O)CCCC2=O)c([N+](=O)[O-])c1`, the compound was called inactive.

Take `CS(=O)(=O)c1cc(C(F)(F)F)ccc1C(=O)c1cnoc1C1CC1`: the outcome was inactive.

Consider `CCCCC(O)(Cn1cncn1)c1ccc(Cl)cc1Cl` (stereo not given), for which the compound was called inactive.

Take `COC(=O)NC(=S)Nc1ccccc1NC(=S)NC(=O)OC`: the AC50 is 100 µM (active).

As to `O=P(O)(O)CCCl`, the compound was classed as inactive.

For `O=C(O)c1c(Cl)ccc2cc(Cl)cnc12`, the compound was called inactive.

As for `CCNP(=S)(OC)O/C(C)=C/C(=O)OC(C)C` (stereo not given), the compound was classed as inactive.

`CC1(C)C(C(=O)OC(C#N)c2cccc(Oc3ccccc3)c2)C1(C)C` (stereo not given): the result was inactive.

`CCOP(=S)(OCC)Oc1nc(Cl)n(C(C)C)n1`: the compound was classed as inactive.

As for `COP(=O)(OC)O/C(C)=C/C(=O)N(C)C`, the result was inactive.

Consider `Clc1nc(Cl)nc(Nc2ccccc2Cl)n1`, for which the outcome was inactive.

Broadly, the AC50 is the midpoint of the concentration-response curve, whichever way the signal moves.

(Values after PubChem BioAssay (EPA / NIEHS).)
